High-throughput results as filed in PubChem BioAssay.
An excerpt weighted towards active compounds, which were near 0.44% of everything screened.
RmlCD inh mix: inhibitors of RmlC and RmlD coupled enzymes; RmlC/RmlD coupled enzyme inhibition, 384-well mixture HTS; 0.39% of 110,000 active; inhibition, % at 5.5 µM; in the data active = inhibition above about 30%, passing the limit was not always enough; inconclusive = no clear call, values can overlap the other calls
YopH PTP inh: blocks Yersinia enterocolitica YopH tyrosine phosphatase; fluorescence Ex485/Em525; inhibition, % (no concentration beside the values); 0.16% of 140,000 active; AID 898; in the data active = inhibition above about 50%
RmlCD artifact: shows fluorescent artifact in RmlC/RmlD assay, dose-response counter-screen; shares compounds with RmlCD inh mix; RmlC/RmlD assay fluorescence artifact counter-screen; calls only; 96% of 360 active; call rule not given here;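 note: compound alone with no enzyme and no substrates present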
Hits are given with their value; i = inactive; ? = inconclusive; nt = not tested or not shown; + = active, no number.

SMILES	RmlCD inh mix	YopH PTP inh	RmlCD artifact
CC(C)=C(C#N)c1nc2ccccc2s1	i	i	nt
N#Cc1c(N)n(CCOC(=O)c2cccc([N+](=O)[O-])c2)c2nc3ccccc3nc12	45	i	+
CCCCCCc1cc2cc(C(=O)Nc3ccccc3OC)c(=O)oc2cc1O	nt	i	nt
Cc1ccc(S(=O)(=O)N[C@H](C(=O)Oc2ccc3c(C(F)(F)F)cc(=O)oc3c2)c2ccccc2)cc1	101	i	+
O=C(CNC(=O)c1ccc(Cl)cc1)NCC(F)(F)F	nt	i	nt
COCCN(C(=O)c1cccc(OC)c1)c1nnc(-c2ccncc2)s1	i	i	nt
Cc1cc(OCC(=O)Nc2ccc(F)c(F)c2)nc(C(C)C)n1	i	i	nt
CCOC(=O)c1sc(Nc2nc3c(OC)cccc3s2)nc1C	79	i	+
COc1ccccc1NC(=O)c1c(Nc2ccccc2F)sc(C(=O)Nc2cccc(Cl)c2)c1N	nt	i	nt
CC1SC(=Nc2ccccc2)N(S(=O)(=O)c2ccccc2)C1=O (stereo not given)	nt	i	nt
Cc1ccc(C)c(NS(=O)(=O)c2ccc3c(c2)Cc2cc(S(=O)(=O)Nc4cc(C)ccc4C)ccc2-3)c1	nt	i	nt
Cn1c(C(=O)N2CCc3ccccc3C2)cc2c(=O)n3ccccc3nc21	103	i	+
c1c2c(cc3sc(N4CCCCC4)nc13)OCO2	nt	i	nt
O=C(c1ccco1)N1CCN(C(=O)c2cc3c(s2)-c2ccccc2OC3)CC1	46	i	+
COC1=C(OC)C(=O)C(CCCCCCCCCCO)=C(C)C1=O	i	nt	nt
COc1cc2c(cc1OC)-c1cc(OCc3cccnc3)nc(=O)n1CC2	115	i	+
CCc1cc(=O)oc2c(C)c(O)c(CN(C)C)cc12	82	i	+
COc1ccc(C(=O)N2CCC(=O)N(C(CO)Cc3ccccc3)CC2)cc1 (stereo not given)	i	i	nt
C=CCn1c2ccccc2c2nnc(SCN3C(=O)c4ccccc4C3=O)nc21	50	i	i
O=C(O)C1C2C=CC(O2)C1C(=O)NCc1ccccc1Br (stereo not given)	i	i	nt
O=c1oc2c(CN3CCCCC3)c(O)ccc2c2c1CCCC2	95.7	i	+
Cc1nc(Cc2nnc(SCc3nc(N)nc(Nc4ccccc4C)n3)o2)cs1	i	i	nt
CCc1cc(=O)oc2cc(OC(C)=O)cc(OC(C)=O)c12	nt	i	+
CCCCNC(=S)Nc1ccc(-c2nc3ccc(C)cc3s2)cc1	nt	i	nt
CC(=O)c1cc(C#N)c(Oc2ccc(Cl)cc2Cl)nc1C	i	i	nt
SMILES	RmlCD inh mix	YopH PTP inh	RmlCD artifact
C=CCN(C(=O)COc1ccccc1)c1nnc(-c2ccncc2)s1	154	i	+
O=C(O)C1=C[C@@H](C2CCCCC2)C[C@@H](OCCCCO)O1	i	nt	nt
CCn1c2ccccc2c2nnc(SCc3ccccc3)nc21	i	i	nt
O=C(Nc1cnn(Cc2ccc(Cl)c(Cl)c2)c1)C12CC3CC(CC(C3)C1)C2	i	i	nt
O=C(NCCN1CCCCC1)c1ccc2c(c1)OCCO2	i	i	nt
O=C(Oc1ccc2c3c(c(=O)oc2c1)CCCC3)c1ccco1	110	i	+
c1ccc(Cc2nn3c(-c4ccncc4)nnc3s2)cc1	i	i	nt
COC(=O)Cc1c(C)c2ccc(O)c(CN3CCCC(C)C3)c2oc1=O (stereo not given)	95.8	i	+
Cc1ccc(-c2nnc(SCC(=O)N/N=C/c3ccc(C)s3)n2-c2ccccc2)cc1	nt	i	nt
O=C(N/N=C/c1ccc(F)c(F)c1)c1cc2c(s1)-c1ccccc1CC2	i	i	nt
O=C(c1ccc(S(=O)(=O)c2ccccc2Cl)c([N+](=O)[O-])c1)N1CCCCCC1	nt	i	nt
COc1ccc(OC)c(/C=N/NC(=O)CC2C(=O)NN=C2C)c1 (stereo not given)	54	i	+
Cc1ccc(-c2cc(C(=O)Nc3cc(C)ccc3C)[nH]n2)c(O)c1	i	i	nt
Cc1ccc2c(c1)N(CCC(=O)NCc1cccs1)C(=O)C(C)O2 (stereo not given)	i	i	nt
COC(=O)c1nnn(CC(=O)Nc2cccc(OC)c2)c1C(=O)OC	i	i	nt
O=C(COc1ccc(Cl)cc1)N/N=C/CCc1ccccc1	i	i	nt
CCCCc1cc(=O)oc2cc(OCc3nn[nH]n3)c(Cl)cc12	i	i	nt
Cc1cc(C)c(S(=O)(=O)N2CCC(C(=O)NCc3ccco3)CC2)c(C)c1	i	i	nt
COC(=O)c1ccc(-c2cc(C(=O)O)c3cc4c(cc3n2)OCCO4)cc1	48	i	+
COc1ccc2cc3cc(C(=O)Nc4ccccc4N4CCN(C)CC4)oc3nc2c1	i	i	nt
Cc1oc2c(c1C(=O)c1ccc(Cl)cc1)C(=O)C(=O)c1ccccc1-2	nt	i	nt
CCN(CC)C(=O)COc1ccc(C=O)cc1OC	nt	i	nt
Cc1cc2cc(CNC(=O)c3ccc(C)c([N+](=O)[O-])c3)ccc2[nH]1	nt	i	nt
CCOC(=O)N/N=C/c1ccc(N(CC)CC)cc1O	nt	i	nt
COC(=O)c1cc(=O)c2cccc(OC)c2[nH]1	nt	nt	i
SMILES	RmlCD inh mix	YopH PTP inh	RmlCD artifact
COC(=O)c1nn(-c2ccc3c(c2)CCN3C(C)=O)cc1O	41.0	i	+
CC(CNC(=O)C(=O)NC(C)CCc1ccccc1)Cc1ccccc1 (stereo not given)	i	i	nt
Cc1c(Cc2ccccc2)c(=O)oc2c(CN(C)C)c(O)c(Cl)cc12	145	i	+
Cc1c(CN(C)C)c2c(n1C)C(=O)c1ccc(Br)cc1-2	i	i	nt
CC(=O)N(C(C)=O)S(=O)(=O)c1ccc(N=NN2CCOCC2)cc1	nt	i	nt
CN(C(=O)C1CCOC1)c1nnc(-c2ccncc2)s1 (stereo not given)	48.1	i	+
Cc1ccc2nc(-c3cc(N)cc(N)c3)oc2c1	i	i	nt
O=c1cc(-c2ccccc2)c2ccc(O)c(CN3CCCCC3)c2o1	i	i	nt
NC(=O)c1nn(-c2ccccc2)nc1NC(=O)CN1CCCCC1	i	i	nt
CN(C(=O)C1CCCO1)c1nnc(-c2ccncc2)s1 (stereo not given)	160.9	i	+
CCOc1cc(-c2nc3c(C)cccn3c2NCC2CCCO2)ccc1O (stereo not given)	44	i	+
CCN(C)c1ccc(/C=N\n2nnnc2N)cc1	71.1	i	nt
CC(C)Nc1nc(NC(C)C)nc(SCCOC(=O)Nc2ccc(Cl)cc2Cl)n1	nt	i	nt
CCCc1cc(N2CCN(C(=O)c3ccco3)CC2)n2c(nc3ccccc32)c1C#N	39	i	+
CCOC(=O)C1CCN(Cc2cnc(Oc3ccc(N)cc3)s2)CC1	i	i	nt
CN(C)CCCn1c(SCC(=O)N2c3ccccc3Sc3ccccc32)nc2ccccc2c1=O	nt	i	nt
CCOC(=O)c1cc2c(=O)n3ccccc3nc2n(CCCOC)c1=NC(=O)C(C)(C)C	i	i	nt
CCN(C(=O)COC(=O)c1c2c(nc3ccccc13)/C(=C/c1ccccc1)CC(C)C2)C1CCS(=O)(=O)C1 (stereo not given)	nt	i	nt
CCCCN(C(=O)NC(=O)C1=C(N2CCOCC2)/C(=C/c2ccccc2)CC1)S(C)(=O)=O	nt	i	nt
COc1ccccc1N=c1oc2cc(O)ccc2cc1C(N)=O	40	i	+
Cc1ccc(-c2nc3ccccc3n2C)o1	i	i	nt
C=C(C)C1Cc2cc3ccc(=O)oc3cc2O1 (stereo not given)	nt	i	nt
CC(C)C(NC(=O)c1ccccc1)c1nnc(SCC(=O)Nc2nccs2)n1C (stereo not given)	i	i	nt
CCN(CC)c1ccc2cc(-c3nc4ccccc4[nH]3)c(=O)oc2c1	30	i	+
CCOC(=O)c1cc2c(=O)n3ccccc3nc2n(CC(C)C)c1=NC(=O)c1ccco1	i	i	nt
COc1ccccc1CN1C(=O)c2ccncc2C1=O	i	i	nt
COc1ccccc1CCNC(=O)C1CCCO1 (stereo not given)	i	i	nt
CCCCn1c(=O)[nH]c(=O)c2c1nc(-c1ccc(C#N)cc1)n2C1CCCC1	nt	i	nt
O=C(c1cccs1)c1no[n+]([O-])c1C(=O)c1cccs1	i	87	nt
